Compound activity: PubChem BioAssay, National Center for Advancing Translational Sciences (NCATS)
The list is not random: actives were taken first. Their share in the collection is about 12%.
JMJD2A Tudor: blocks the human JMJD2A Tudor domain; AlphaScreen JMJD2A-Tudor / H3K4me3 peptide binding; Potency, µM (doses to about 114 µM), without a hit: at the highest dose activity change, negative = inhibition, usual class: inhibitors; actives 4.4% (n = 390,000); also: % is scaled to controls: 0 for no effect and ±100 for the full control effect; nearly all actives have a fitted effect of over 50% in size
G9a block: blocks human histone lysine methyltransferase G9a; Q96KQ7; Potency, µM (series often up to 102 µM), inactives show top-dose activity, negative = inhibition, hits mostly inhibitors; G9a H3K9 monomethylation, AlphaScreen, 2 h; actives 8.8% (n = 350,000); AID 504332; also: % is scaled to controls: 0 for no effect and ±100 for the full control effect; nearly all actives have a fitted effect of over 75% in size
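G9a (20 nM) was preincubated 15 min with compound, then reacted 2 h at room temperature with 500 nM biotin-H3K9 peptide and 20 µM SAM. Monomethyl-H3K9 detected by AlphaScreen using anti-H3K9me1 antibody.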
Sfp PPTase inh: blocks B. subtilis Sfp PPTase activity. actives 3.5% (n = 310,000). AID 1490. Q9F4F7. Potency, µM, for the others: largest response in the series, negative = inhibition, hits mostly inhibitors. Biochemical Sfp PPTase activity, qHTS;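 also: the enzyme is Sfp with the accession as filed and its product quenches rhodamine fluorescence; 0% = enzyme reaction without inhibitor and -100% = no enzyme wells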
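Fluorescence-quenching assay: 15 nM Sfp-PPTase preincubated 15 min at room temperature with compound, then 5 uM rhodamine-CoA and 12.5 uM BHQ-2-labelled YbbR peptide added. Fluorescence (ex 525/em 598 nm) read at start and after 30 min; difference gives rate.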
HP1b binding inh: blocks HP1-beta chromodomain binding to methylated histone tails; P83916; AlphaScreen HP1-beta / biotin-H3K9me3 peptide binding; Potency, µM (titrated, usually from 114 µM), inactives show at the highest dose activity change, negative = inhibition, usual class: inhibitors; actives 0.56% (n = 390,000); AID 540317; also: nearly all actives have a fitted effect of over 70% in size
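Compound inhibition of the preformed complex between 50 nM HP1-beta and 50 nM biotinylated H3K9me3 peptide was read by AlphaScreen. Buffer was PBS pH 7.4 with 0.01% Tween-20. Incubations ran 30 min at room temperature, with 10 ug/mL donor/acceptor beads.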
BAZ2B inh: inhibitors of human BAZ2B bromodomain | Q9UIF8 | AlphaScreen BAZ2B-H3K14Ac peptide displacement | Potency, µM (titrated, usually from 114 µM), inactives show at the highest dose activity change, negative = inhibition, usual class: inhibitors | actives 4.4% (n = 360,000) | AID 504333; also: % is scaled to controls: 0 for no effect and ±100 for the full control effect; nearly all actives have a fitted effect of over 60% in size
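Inhibition is scored as reduced AlphaScreen emission. The BAZ2B/b-H3(5-23)K14Ac complex (50 nM each) in PBS pH 7.4, 0.01% Tween-20 meets compound (up to 110 uM) for 30 min at RT before bead addition.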
PLK1 PBD inh: PLK1 (human) polo-box domain binding inhibition. Potency, µM, for inactives: max response, negative = inhibition, actives largely listed as inhibitors. actives 2.8% (n = 360,000). P53350. Plk1 PBD binding of FITC phosphopeptide, fluorescence polarization; also: series mostly up to about 57 µM; % is scaled to controls: 0 for no effect and ±100 for the full control effect; nearly all actives have a fitted effect of over 65% in size
Target sequence (P53350 whole entry, looked up, the tested form may be a part): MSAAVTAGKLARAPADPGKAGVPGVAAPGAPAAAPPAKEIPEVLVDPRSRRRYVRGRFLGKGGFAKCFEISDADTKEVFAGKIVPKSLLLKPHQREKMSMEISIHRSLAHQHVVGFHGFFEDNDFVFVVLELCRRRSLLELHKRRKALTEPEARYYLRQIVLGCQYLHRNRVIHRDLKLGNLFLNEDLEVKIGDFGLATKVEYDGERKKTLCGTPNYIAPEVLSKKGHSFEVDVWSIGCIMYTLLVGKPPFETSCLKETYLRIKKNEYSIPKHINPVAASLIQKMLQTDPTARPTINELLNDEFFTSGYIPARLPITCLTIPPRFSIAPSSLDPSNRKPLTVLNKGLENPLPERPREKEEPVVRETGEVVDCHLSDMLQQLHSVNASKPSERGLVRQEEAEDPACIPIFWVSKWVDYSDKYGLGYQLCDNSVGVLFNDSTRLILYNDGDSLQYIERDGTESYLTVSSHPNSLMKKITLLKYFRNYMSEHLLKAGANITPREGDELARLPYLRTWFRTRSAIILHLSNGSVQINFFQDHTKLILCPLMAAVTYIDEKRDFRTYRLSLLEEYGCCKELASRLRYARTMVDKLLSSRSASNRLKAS
* = called active by the depositor; u = inconclusive; x = no result shown; [ ] = remark or other dose. Calls follow the shape of the dose curve; as a rule, active = well fitted curve in the direction sought with a large enough effect; inconclusive = small, poorly fitted or top-dose-only effect, or another doubt; inactive = no such curve, though single readings can be large; an effect the other way counts as inactive or inconclusive. Potency is read from the fitted curve at half-maximal effect.

SMILES | JMJD2A Tudor | G9a block | Sfp PPTase inh | HP1b binding inh | BAZ2B inh | PLK1 PBD inh
O=C1C(=O)N(Cc2cccc([N+](=O)[O-])c2)c2ccccc21 | -15.6% | 12.3%[59 µM] | 4.9% | -2.5% | -24.9% | -14.8%
O=C(Nc1nc(-c2ccccn2)cs1)c1ccco1 | 56.2µM* | 20µM* | -49.8% | -22.2% | 7.94µM* | u
CCN(c1ccc(NC(=O)COC(=O)c2cccs2)cc1)C(C)C | 44.7µM* | 11.2µM* | -5.5% | u | u | -3.2%
CCc1c(C)sc(NC(=O)Cn2nc(C)c([N+](=O)[O-])c2C)c1C(N)=O | -18.8% | 3.55µM* | 11.2µM* | u | -30.6% | 5.97µM*
CCCCCn1c(CN2CCN(c3cc(Cl)ccc3C)CC2)nc2c1c(=O)[nH]c(=O)n2C | -19.0% | 23.4%[12.7 µM] | -5.5% | 6.7% | -27.8% | 0.7%
O=C1C[C@H](c2ccc(-c3ccccc3)cc2)N1S(=O)(=O)c1ccccc1[N+](=O)[O-] | -19.3% | x | 9.8% | 10.7% | x | x
CCn1ccnc1C(O)c1ccccc1OC (stereo not given) | -10.6% | 22.8%[59 µM] | -1.0% | 41.8% | 9.0% | -2.6%
Clc1cccc(CN2CCC(Cc3ccccc3)CC2)c1 | 3.16µM* | 3.55µM* | u | u | 50.1µM* | -3.9%
O=C(O)Cc1ccc(NC(=O)C2CC=CCC2C(=O)O)cc1 (stereo not given) | x | u | -8.9% | x | 56.2µM* | x
CCCCn1c(N)c(N(CC(C)C)C(=O)c2ccco2)c(=O)[nH]c1=O | 4.3% | 50.1µM* | x | 27.1% | 9.4% | 3.5%
O=C(O)c1ccc(/C=N/NC(=O)c2cc3c(ccc4ccccc43)o2)cc1 | u | u | -24.9% | 30.5% | 70.8µM* | u
Cc1cc(Cl)cc(C)c1OCCCCn1ccnc1 | u | 31.6µM* | 13.1% | 26.6% | -38.6% | -1.2%
NS(=O)(=O)c1ccc(CCNC(=O)c2ccccc2F)cc1 | -9.7% | -2.0%[59 µM] | -6.2% | -5.9% | 3.7% | -10.1%
CCN(CC)c1ccc(/C=C2\SC(=O)N(C(C)C)C2=O)o1 | -34.7% | 7.08µM* | 7.08µM* | -11.2% | u | 63.3%
CC(=O)OCC1OC(c2ccc3c(c2)OCO3)C=CC1OC(C)=O (stereo not given) | x | x | -1.9% | x | x | x
COc1cc(/C=N/Nc2ccccc2)ccc1O | -34.5% | 14.1µM* | -29.5% | -0.7% | -26.9% | -12.6%
COc1ccc(-c2ccc(OC)c(C3C4C=CCC(C)C4C(=O)N3Cc3ccccc3)c2)cc1 (stereo not given) | -27.6% | x | 2.4% | 20.4% | x | x
C=CCNC(=O)c1ccc(Cn2c(=S)[nH]c3cc4c(cc3c2=O)OCO4)cc1 | u | 11.8%[59 µM] | 25.9% | 7.5% | -9.1% | -16.0%
COc1ccc(C2C(C(=O)c3sc(C)nc3C)=C(O)C(=O)N2CCCn2ccnc2)cc1 (stereo not given) | -28.0% | x | x | -3.1% | x | 5.1%
O=C(Nc1ccc(Cl)cc1)C1CCC(CNS(=O)(=O)c2ccc(Br)s2)CC1 (stereo not given) | 5.8% | -3.5%[59 µM] | x | 29.4% | 1.6% | x
CC(=O)NC(=S)NNC(=O)COc1ccc([N+](=O)[O-])cc1 | -18.0%[11.4 µM] | 8.91µM* | -18.4% | -1.3% | 8.3% | 21.2µM*
Cc1ccc(NC(=O)C(C)Sc2nnc(C)n2C)cc1 (stereo not given) | -4.1% | -21.5%[0.501 µM] | 70.8µM* | 19.0% | u | -6.4%
